# Test results published in publication PMC5540273 (PLoS ONE, 2017).
# Columns and labels:
# Settings in all cases: concentration: 1 μM, replicates: in singlicate; n = 1
# PRKX = tested on: PRKX
# PRP4 = tested on: PRP4
# PYK2 = tested on: T1, PYK2
# T1 construct: gene PTK2B
# QSK = tested on: QSK
# RAF1 = tested on: RAF1
# RET = tested on: RET
# RIOK1 = tested on: RIOK1
# RIOK2 = tested on: RIOK2
# RIOK3 = tested on: RIOK3
# RIPK1 = tested on: RIPK1
# 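Note: KINOMEscan kinase panel screen.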
Structure (SMILES),%Inh (PRKX) [%],%Inh (PRP4) [%],%Inh (PYK2) [%],%Inh (QSK) [%],%Inh (RAF1) [%],%Inh (RET) [%],%Inh (RIOK1) [%],%Inh (RIOK2) [%],%Inh (RIOK3) [%],%Inh (RIPK1) [%]
C[C@@H]1CC[C@H](C(=O)NC2CCCCC2)CN1c1cc(-c2ccc3c(N)n[nH]c3c2)nc(N)n1 [GSK2291363],84,26,24,7,16,53,96.1,22,93.7,22
Nc1nc(N)c2nc(-c3ccccc3)[nH]c2n1 [SKF-12778],7,0,0,10,11,25,20,37,8,18
CN1C(=O)C(Nc2cc(Cl)c(O)c(Cl)c2)=C(c2ccc(Cl)cc2)C1=O [SB-404321],0,17,1,0,10,0,0,0,0,0
CCc1ccc(-c2ccc3c(c2)-c2nn(C)cc2S(=O)(=O)N3C)cc1,0,27,0,0,19,16,15,0,0,12
COc1cccc(-n2cnc3c(N)ncnc32)c1 [SKF-97416],32,0,0,28,0,0,0,22,0,0
Nc1ncnc2c1ncn2-c1ccc(Cl)cc1 [AH2635],0,36,21,0,1,9,51,0,35,17
COc1cc2nccc(Nc3ccc(OCc4ccc(NC(C)=O)cc4)cc3)c2cc1OC.Cl [GW440135],7,50,26,15,18,11,0,0,0,0
COc1ccc(-c2cc3c(C)nc(N)nc3n([C@H]3CC[C@H](OCCO)CC3)c2=O)cn1,12,0,0,0,0,0,0,0,0,0
COc1ccc(-c2coc3ccc(-c4nnc(SCc5cccc(C#N)c5)o4)cc23)cc1,0,18,0,0,14,16,0,5,11,0
CCS(=O)(=O)c1ccc(OC)c(Nc2ncc(-c3ccc(F)cc3)o2)c1.Cl [GW591947],0,16,11,0,9,13,22,0,29,10
Cc1cc(Nc2nc(-c3cccc(C)n3)nc3ccccc23)ccn1 [GW872411],0,0,14,0,0,0,0,0,0,0
Nc1n[nH]c2ncc(-c3ccccc3)cc12 [SB-517081],0,24,0,1,0,12,6,0,4,0
COc1cc2ncn(-c3cc(OCc4ccncc4Br)c(C(N)=O)s3)c2cc1OC [GW854278],26,0,7,2,7,20,38,14,39,3
O=C(Nc1n[nH]c2nc(-c3ccccc3)c(Cl)cc12)C1CC1 [SB-734909],0,0,0,38,30,0,7,41,7,55
Cc1nnc(-c2ccc(C)c(-c3ccc(C(=O)O)cc3)c2)o1 [GW608005],0,8,0,0,0,2,15,19,0,5
CCC(=O)c1c(-c2ccccc2)c2cc(Cl)ccc2c(=O)n1Cc1cc(S(C)(=O)=O)n(CCC(C)(C)O)n1,30,0,0,8,14,14,8,42,0,20
Cc1nc(N(C)[C@H]2CN(C(=O)CC#N)CC[C@H]2C)c2cc[nH]c2n1,4,0,0,0,0,5,0,2,8,11
